Screening data as filed in PubChem BioAssay.
HP1b binding inh: inhibitors of HP1-beta chromodomain binding to methylated histone tails; Potency, µM (series often up to 114 µM), for the others: top-dose activity change, negative = inhibition, hits mostly inhibitors; 390,000 compounds, 0.56% hits; P83916; AlphaScreen HP1-beta / biotin-H3K9me3 peptide binding; AID 540317; also: nearly all actives have a fitted effect of over 70% in size
Target sequence (P83916 whole entry, looked up): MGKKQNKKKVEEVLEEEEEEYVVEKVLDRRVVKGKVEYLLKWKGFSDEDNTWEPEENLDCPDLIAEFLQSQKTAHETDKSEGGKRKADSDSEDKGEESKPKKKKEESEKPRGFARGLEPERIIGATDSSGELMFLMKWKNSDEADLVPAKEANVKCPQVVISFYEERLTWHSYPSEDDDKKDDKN
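HP1-beta protein (50 nM final) preincubated 30 min at room temperature with biotinylated H3(1-18)K9me3 peptide (50 nM) in PBS pH 7.4, 0.01% Tween-20, then compound added for 30 min. AlphaScreen streptavidin donor/nickel chelate acceptor beads (10 ug/mL final), 30 min dark, luminescence read.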
JMJD2A Tudor: JMJD2A Tudor domain (human) inhibition. O75164. AlphaScreen JMJD2A-Tudor / H3K4me3 peptide binding. Potency, µM (titrated, usually from 114 µM), for inactives: at the top dose activity change, negative = inhibition, actives largely listed as inhibitors. 390,000 compounds, 4.4% hits. AID 504339; also: % is scaled to controls: 0 for no effect and ±100 for the full control effect; nearly all actives have a fitted effect of over 50% in size
G9a block: G9a (human) methyltransferase inhibition; Q96KQ7; G9a H3K9 monomethylation, AlphaScreen, 2 h; Potency, µM (highest dose often 102 µM), inactives show at the top dose activity, negative = inhibition, most hits filed as inhibitors; 350,000 compounds, 8.8% hits; AID 504332; also: % is scaled to controls: 0 for no effect and ±100 for the full control effect; nearly all actives have a fitted effect of over 75% in size
Target sequence (Q96KQ7 913-1193 limits assumed): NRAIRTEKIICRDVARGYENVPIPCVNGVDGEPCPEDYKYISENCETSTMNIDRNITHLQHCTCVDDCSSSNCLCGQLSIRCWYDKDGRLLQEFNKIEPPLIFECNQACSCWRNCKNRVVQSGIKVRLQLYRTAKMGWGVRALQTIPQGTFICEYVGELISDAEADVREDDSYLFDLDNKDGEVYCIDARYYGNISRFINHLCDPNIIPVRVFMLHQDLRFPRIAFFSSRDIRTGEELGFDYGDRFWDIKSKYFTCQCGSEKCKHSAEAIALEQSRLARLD
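Readings reflect AlphaScreen signal from monomethyl-H3K9 antibody detection. HMT at 20 nM; substrate b-H3K9 500 nM; cofactor SAM 20 uM; 2 h RT reaction; compounds tested as titrations in qHTS with 15 min preincubation.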
BAZ2B inh: inhibitors of human BAZ2B bromodomain; Potency, µM (top dose mostly 114 µM), for inactives: at the highest dose activity change, negative = inhibition, usual class: inhibitors; 360,000 compounds, 4.4% hits; Q9UIF8; AlphaScreen BAZ2B-H3K14Ac peptide displacement; also: % is scaled to controls: 0 for no effect and ±100 for the full control effect; nearly all actives have a fitted effect of over 60% in size
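Protein-peptide AlphaScreen: BAZ2B 50 nM, b-H3K14Ac 50 nM, 1x PBS pH 7.4 + 0.01% Tween-20. Preincubation 30 min RT; cpd 30 min RT (top 110 uM); beads 20 min RT, light-protected.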
PLK1 PBD inh: PLK1 (human) polo-box domain binding inhibition | P53350 | AID 720504 | Potency, µM, without a hit: max response, negative = inhibition, usual class: inhibitors | Plk1 PBD binding of FITC phosphopeptide, fluorescence polarization | 360,000 compounds, 2.8% hits; also: series mostly up to about 57 µM; % is scaled to controls: 0 for no effect and ±100 for the full control effect; nearly all actives have a fitted effect of over 65% in size
VDR inh: inhibitors of human vitamin D receptor. P11473. Potency, µM, for the others: max response, negative = inhibition, usual class: inhibitors. VDR-SRC2-3 peptide fluorescence polarization, 2 h. 400,000 compounds, 0.93% hits; also: % is scaled to controls: 0 for no effect and ±100 for the full control effect
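Inhibition of the VDR/SRC2-3 peptide interaction is quantified by fluorescence polarization. Compounds (23 nl, pintool) incubate with the reagents for 2 hours at ambient room temperature.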
Numbers without * were called inactive; ? = inconclusive; · = not tested or not shown; ! = not confirmed by another sample; [ ] = dose if it differs, or a comment. Hits are enriched below; roughly 11% of the tested compounds scored in any of these assays. Calls follow the shape of the dose curve; as a rule, active = well fitted curve in the direction sought with a large enough effect; inconclusive = small, poorly fitted or top-dose-only effect, or another doubt; inactive = no such curve, though single readings can be large; an effect the other way counts as inactive or inconclusive. Potency is read from the fitted curve at half-maximal effect.

SMILES	HP1b binding inh	JMJD2A Tudor	G9a block	BAZ2B inh	PLK1 PBD inh	VDR inh
O=C(CSc1ncn(-c2ccccc2)n1)Nc1nc2c(s1)CCCC2	?	50µM*	-26%[12.7 µM]	45µM*	?	4%
Cc1c(NC(=O)CSc2nnc(COc3ccccc3)n2-c2ccccc2)c(=O)n(-c2ccccc2)n1C	21%	-9%	7%[59 µM]	9%	6%	-4%
O=c1[nH]nc(SCc2cc(Cl)ccc2Cl)c(=O)[nH]1	0%	-20%	-2%	-2%	-8%	-6%
Cc1ccc(NCc2n[nH]c(=S)n2-c2cccc(Cl)c2)cc1	-5%	?	?	-38%	?	-2%
CCOc1ccc(C(=O)C(C)OC(=O)C2CCN(c3ccc(C(F)(F)F)cn3)CC2)cc1 (configuration not stated)	68%	26%	56µM*	16%	-1%	-5%
COc1ccc(N2CCN(CC(=O)Nc3ccc(SC(F)F)cc3)CC2)cc1	-15%	?	?	40µM*	-8%	3%
CCN(CC)c1ccc(/C=C2/C(=O)ON=C2C)cc1	?	45µM*	45µM*	40µM*	?	?
COc1cc(OC)c2c(c1C(CCN1CCCC1)c1ccc(N(C)C)cc1)OC(=O)CC2c1ccc(N(C)C)cc1 (configuration not stated)	?	16µM*	·	·	·	4%
CCN1C(=O)C(NC(C)=O)c2cc(OC)ccc21 (configuration not stated)	48%	3%	50µM*	2%	-1%	-12%
COc1ccc(NC(=O)C/C(C)=N/NC(=O)c2ccco2)c([N+](=O)[O-])c1	16%	-14%	45µM*	-10%	-4%	3%
CNc1oc(Cc2ccccc2)nc1S(=O)(=O)c1ccccc1	?	3.2µM*	?	4%	2.7µM*	-25%
O=C(NCc1cccnc1)C1CCN(Cc2cc3ccccc3n2Cc2cccc(Cl)c2)CC1	-5%	?	-31%[59 µM]	?	·	1%
CCC(=O)N1CCc2cc(S(=O)(=O)CCC(=O)N3CCN(c4ccc(F)cc4)CC3)ccc21	17%	-10%	18%	-21%	-13%	5%
O=C(Cn1ncc(Cl)c(Cl)c1=O)N1CCOCC1	35%	-16%	11%	-3%	-2%	-10%
COc1cc(NC(=O)CCCNC(=O)c2ccc(Cl)cc2)cc(OC)c1OC	28%	-9%	-27%	-31%	-5%	2%
COc1ccc(OC)c(-n2c(=S)[nH]c3cc(C(=O)N4CCC(C(N)=O)CC4)ccc3c2=O)c1	57%	16µM*	?	0%	-1%	2%
COc1ccc(C2CC(=O)Oc3c(C(CCN4CCCC(C)C4)c4cc(OC)c(OC)c(OC)c4)c(OC)cc(OC)c32)cc1 (configuration not stated)	17%	?	·	·	·	-8%
COc1cc(/C=C(\C#N)c2nc3ccccc3n2C)cc(OC)c1OC	23%	-18%	-6%[59 µM]	10%	·	-11%
CCOC(=O)C1=NS(=O)(=O)NC(C)=C1	13%	56µM*	·	·	-12%	-4%
COc1ccc(-c2ncc(CN3CCC(CO)(Cc4cccc(OC)c4)CC3)cn2)cc1	15%	-23%[11.4 µM]	?	-23%	-14%	-15%
CCOC(=O)CNC(=O)Nc1cc(C(=O)NCc2ccccc2OC)ccc1N1CCCC1	29%	-5%	-2%[12.7 µM]	-3%	·	20%
CCc1nn(CC(=O)NCC(C)c2ccccc2)c(=O)c2cc3c(OC)cccc3n12 (configuration not stated)	14%	2%	14%[59 µM]	-5%	·	-4%
COc1ccc(N/C(=C(/C(Cl)=C(Cl)Cl)[N+](=O)[O-])n2nnc3ccccc32)cc1OC	·	·	14µM*	56µM*	·	·
O=[N+]([O-])c1cc(S(=O)(=O)N2CCCCCC2)ccc1F	-3%	-22%	-6%[59 µM]	-22%	15µM*	-18%
CNc1ncnc2ccc(-c3ccccc3C)cc12	·	·	0%[0.501 µM]	·	·	-20%
SMILES	HP1b binding inh	JMJD2A Tudor	G9a block	BAZ2B inh	PLK1 PBD inh	VDR inh
Cc1nnc(SCC2=C(C(=O)O)N3C(=O)C(NC(=O)c4cc(F)c(F)cc4Cl)C3SC2)s1 (configuration not stated)	9%	-26%	28µM*	79µM*	?	-4%
COc1ccc(Cn2c(SCc3ccc(C)cc3)nc3cc(OC)c(OC)cc3c2=N)cc1Cl	-21%	?	40µM*	?	0%	56%
CCOC(=O)C1=C(C)N=c2s/c(=C\c3cccc(OCC(=O)O)c3)c(=O)n2C1c1ccccc1 (configuration not stated)	0%	?	?	-38%	?	?
CCOc1ccccc1Nc1ncnc2c1c(-c1ccccc1)cn2-c1ccc(OC)cc1	-6%	-16%	-14%[59 µM]	-29%	·	12%
S=C1Nc2ccccc2Sc2ccc(Cl)cc21	-7%	-13%	?	-19%	24µM*	-13%
Cc1ccccc1/C=N/NC(=O)Cn1cnc([N+](=O)[O-])n1	24%	-2%	-2%	?	-6%	0%
O=C(CN1CCN(c2ccc(O)cc2)CC1)N1CCc2ccccc21	?	79µM*	10µM*	-37%	-1%	2%
Cc1ccc(C)c(N2CCN(C(=O)Cn3c(-c4cccs4)cc4ccccc43)CC2)c1	8%	-28%	-7%[59 µM]	-15%	·	15%
N#Cc1ccc(C(=O)CN2CCN(c3ccccc3)CC2)cc1	25%	-21%	28µM*	-27%	-11%	3%
Cc1nnc(SCc2ccccc2Cl)c2cc3occc3n12	-14%	?	13µM*	28µM*	·	3%
COc1ccc2c(c1)OC/C(=C/c1ccc(OC)c(OC)c1)C2=O	·	·	·	·	·	22µM*
O=C(NCc1ccc(Cl)cc1)c1cc(S(=O)(=O)N2CCCCC2)c[nH]1	37%	-17%	16%	?	6%	-4%
CCOC(=O)CSc1nc2c(c(=O)[nH]c(=O)n2C)n1Cc1ccccc1	18%	-15%	-13%	-3%	-5%	0%
CCOC(=O)N1CCN(C(=O)c2ccc3c(=O)n(-c4ccc(F)cc4)c(=S)[nH]c3c2)CC1	·	79µM*	?	-2%	0%	-1%
CN(C)S(=O)(=O)c1cccc(NC(=S)N/N=C/c2ccc(O)c(O)c2O)c1	?	20µM*	3.2µM*	4.5µM*	6µM*	89µM*
COc1ccc(NC(=O)c2oc3ccccc3c2NC(=O)C2CCCCC2)c(OC)c1	36%	-12%	-1%[59 µM]	-4%	·	-8%
COCCCNC(=O)C(C#N)c1nc2ccccc2nc1N1CCCC1 (configuration not stated)	34%	-6%	40µM*	?	?	3%
O=S(=O)(c1ccccc1)N1CCN(S(=O)(=O)N2CCCCCC2)CC1	32%	-1%	26%[59 µM]	2%	-23%	-26%
COc1ccc(S(=O)(=O)Nc2ccc(NC(C)=O)cc2)cc1Cl	25%	-12%	-11%	-12%	-8%	0%
